Results taken from ChEMBL document CHEMBL5308504, “Tm Shift (DSF) assay results for EUbOPEN Chemogenomics Library” (2023).

Columns and labels:
[1] = target: Bromodomain-containing protein 4 (Homo sapiens) (UniProt O60885); settings: Compound concentration 20.0 uM, Protein concentration 2.0 uM, Result type QC Liability
[2] = target: T1, Transcription intermediary factor 1-alpha (Homo sapiens) (UniProt O15164); settings: Compound concentration 20.0 uM, Protein concentration 2.0 uM, Result type QC Liability
T1 sequence (whole entry): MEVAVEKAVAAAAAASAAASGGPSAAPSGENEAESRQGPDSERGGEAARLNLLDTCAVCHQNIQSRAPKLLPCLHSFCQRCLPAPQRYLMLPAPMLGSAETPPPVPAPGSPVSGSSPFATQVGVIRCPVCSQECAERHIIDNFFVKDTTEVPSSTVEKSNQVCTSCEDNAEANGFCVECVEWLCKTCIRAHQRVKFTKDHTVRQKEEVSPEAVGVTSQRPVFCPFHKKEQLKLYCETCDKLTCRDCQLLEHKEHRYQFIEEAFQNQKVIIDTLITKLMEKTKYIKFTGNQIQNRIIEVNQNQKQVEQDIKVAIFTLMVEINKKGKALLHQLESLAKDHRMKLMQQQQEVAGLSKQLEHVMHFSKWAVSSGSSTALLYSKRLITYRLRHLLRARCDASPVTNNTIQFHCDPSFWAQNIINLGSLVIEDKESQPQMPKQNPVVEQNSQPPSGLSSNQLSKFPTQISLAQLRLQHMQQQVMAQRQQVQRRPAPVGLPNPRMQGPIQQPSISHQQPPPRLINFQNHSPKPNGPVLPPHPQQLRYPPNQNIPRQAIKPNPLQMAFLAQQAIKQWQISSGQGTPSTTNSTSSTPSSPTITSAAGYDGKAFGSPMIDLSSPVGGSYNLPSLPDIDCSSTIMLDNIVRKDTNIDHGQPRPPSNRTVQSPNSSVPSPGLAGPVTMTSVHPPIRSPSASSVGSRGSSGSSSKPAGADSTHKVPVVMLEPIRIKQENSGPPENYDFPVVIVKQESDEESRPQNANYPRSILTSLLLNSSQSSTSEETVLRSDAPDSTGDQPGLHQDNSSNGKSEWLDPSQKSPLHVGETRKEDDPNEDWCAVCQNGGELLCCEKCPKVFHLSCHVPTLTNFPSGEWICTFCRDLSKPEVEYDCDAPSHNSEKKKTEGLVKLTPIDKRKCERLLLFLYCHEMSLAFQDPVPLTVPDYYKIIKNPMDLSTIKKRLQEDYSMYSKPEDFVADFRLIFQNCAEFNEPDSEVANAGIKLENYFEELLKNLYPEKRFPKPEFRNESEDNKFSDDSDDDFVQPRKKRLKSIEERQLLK

## Cn1c(C2(NC(=O)c3ccc(NCC4CCCCC4)nc3)CCC2)nc2ccc(/C=C/C(=O)O)cc21
[1]
  ΔTm: 0.73 °C
[2]
  ΔTm: 0.39 °C

## CN(C)C/C=C/C(=O)Nc1ccc(C(=O)Nc2cccc(Nc3ncc(Cl)c(-c4c[nH]c5ccccc45)n3)c2)cc1
[1]
  ΔTm: -2.3 °C
[2]
  ΔTm: -1.56 °C

## Nc1nccc(-c2c(-c3ccc(F)cc3)ncn2C2CCN(Cc3ccon3)CC2)n1
[1]
  ΔTm: -2.58 °C
[2]
  ΔTm: -2.27 °C

## COc1cc(N(C)c2ccnc3ccc(C(F)(F)F)cc23)cc(OC)c1OC
[1]
  ΔTm: -0.67 °C
[2]
  ΔTm: -4.07 °C

## N#Cc1ccc(COc2ccc(Br)cc2CNCCO)cn1
[1]
  ΔTm: -0.82 °C
[2]
  ΔTm: -0.53 °C

## CC(C)c1cnn2c(NCc3ccccc3)cc(NCCCCCCN)nc12
[1]
  ΔTm: 0.76 °C
[2]
  ΔTm: -3.25 °C

## CN1C(=O)c2ccccc2N(C)c2nc(Nc3cnn(C4CCNCC4)c3)ncc21
[1]
  ΔTm: 3.95 °C
[2]
  ΔTm: -1.94 °C

## CCn1c(=O)c2c(C)c(C(=O)N3CCC(O)CC3)sc2n(CCC(F)(F)F)c1=O
[1]
  ΔTm: -12.7 °C
[2]
  ΔTm: 0.23 °C

## CC(C)(O)CNC(=O)N1C(=O)N(c2cccc(C(F)(F)F)c2)C2=C(C(=O)CC2)[C@@H]1c1ccc(C#N)cc1
[1]
  ΔTm: -0.6 °C
[2]
  ΔTm: 0.83 °C

## Clc1ccc(-c2nc3sccn3c2/C=N/OCc2ccc(Cl)c(Cl)c2)cc1
[1]
  ΔTm: -1.58 °C
[2]
  ΔTm: -1.95 °C

## COC(=O)Nc1nc2c(s1)-c1c(c(-c3cccnc3)nn1-c1ccc(C3(N(C)C)CC3)cc1)CC2
[1]
  ΔTm: -1.63 °C
[2]
  ΔTm: -3.18 °C

## O=C(Nc1snnc1C(=O)Nc1ccc(N2CCCC2)cc1)c1cncc(C(F)(F)F)c1
[1]
  ΔTm: -0.7 °C
[2]
  ΔTm: -1.14 °C

## O=c1[nH]c(CS[C@H]2CC[C@H](O)CC2)nc2cc(OCC3CC3)cc(F)c12
[1]
  ΔTm: -0.97 °C
[2]
  ΔTm: -3.28 °C

## CCCCCCCN(CCc1ccc(SC(C)(C)C(=O)O)cc1)C(=O)Nc1ccc(F)cc1F
[1]
  ΔTm: -1.9 °C
[2]
  ΔTm: -3.36 °C

## CN[C@@H](C)C(=O)N[C@H](C(=O)N1CCC[C@H]1C(=O)N[C@@H]1CCCc2ccccc21)C1CCCCC1
[1]
  ΔTm: -2.83 °C
[2]
  ΔTm: -1.41 °C

## O=C(CCCN1CCC(O)(c2ccc(Cl)cc2)CC1)c1ccc(F)cc1
[1]
  ΔTm: -3.1 °C
[2]
  ΔTm: -2.64 °C

## Nc1ncnc2[nH]c(-c3ccccc3)nc12
[1]
  ΔTm: -1.11 °C
[2]
  ΔTm: -2.07 °C

## CC[C@H](NC(=O)[C@H](C)NC)C(=O)N1C[C@@H](O)C[C@H]1Cc1c(-c2[nH]c3cc(F)ccc3c2C[C@@H]2C[C@H](O)CN2C(=O)[C@H](CC)NC(=O)[C@H](C)NC)[nH]c2cc(F)ccc12
[1]
  ΔTm: -3.47 °C
[2]
  ΔTm: -3.97 °C

## Cc1c(NC(=O)c2ccc(C(C)(C)C)cc2)cccc1-c1cn(C)c(=O)c(Nc2ccc(C(=O)N3CCOCC3)cc2)n1
[1]
  ΔTm: -9.46 °C
[2]
  ΔTm: 0.14 °C

## COc1ccc(C(=O)N[C@H](C)c2cccc(C(=O)Nc3nc4c(s3)CN(C)CC4)c2)cc1C
[1]
  ΔTm: -1.18 °C
[2]
  ΔTm: -2.54 °C

## Cc1ncsc1-c1ccc(CNC(=O)[C@@H]2C[C@@H](O)CN2C(=O)[C@@H](NC(=O)CCCCNC(=O)c2ccc(-c3ccc(N4CCN(C)CC4)c(NC(=O)c4c[nH]c(=O)cc4C(F)(F)F)c3)cc2)C(C)(C)C)cc1
[1]
  ΔTm: -6.12 °C
[2]
  ΔTm: -1.25 °C

## CC(C)N(C(=O)C1CCOCC1)c1cc(F)c(Oc2ncc(Cn3nccn3)cc2C(F)(F)F)cc1C(=O)O
[1]
  ΔTm: -3.14 °C
[2]
  ΔTm: 0.13 °C

## COC(=O)c1ccc2c(c1)NC(=O)/C2=C(\Nc1ccc(-c2nccn2C)cc1)c1ccccc1
[1]
  ΔTm: -1.87 °C
[2]
  ΔTm: -3.33 °C

## CCCCNc1ncc2c(-c3ccc(CN4CCN(C)CC4)cc3)cn([C@H]3CC[C@H](O)CC3)c2n1
[1]
  ΔTm: -3.24 °C
[2]
  ΔTm: -0.35 °C

## CCc1ncnc(N2CCN(C(C)=O)CC2)c1C#Cc1ccc(N)nc1
[1]
  ΔTm: -1.64 °C
[2]
  ΔTm: -3.55 °C

## C1=Cc2ccccc2C(=C2CCN(CCCCc3nnn[nH]3)CC2)c2ccccc21
[1]
  ΔTm: -12.7 °C
[2]
  ΔTm: -0.3 °C

## COc1ccc(-c2csc(NC(=O)[C@H]3CCCCN3S(=O)(=O)c3ccc(C)cc3)n2)cc1
[1]
  ΔTm: 3.35 °C
[2]
  ΔTm: -0.04 °C

## CN(C)c1ncc2cc(-c3ccc(-c4ncccc4F)cc3Cl)c(=O)n(C[C@H]3OC[C@H](N)CO3)c2n1
[1]
  ΔTm: -2 °C
[2]
  ΔTm: -2.59 °C

## CCN1C(=O)N(c2c(F)c(OC)cc(OC)c2F)Cc2cnc3[nH]c(CN4CCOCC4)cc3c21
[1]
  ΔTm: -1.4 °C
[2]
  ΔTm: -3.85 °C

## CNc1nc(Nc2ccc(C(=O)N3CCOCC3)cc2OC)ncc1Cl
[1]
  ΔTm: -0.71 °C
[2]
  ΔTm: -2.04 °C

## Cc1nc2c(cc1F)c(-c1nnc3c(n1)NC(=O)C3(C)C)nn2Cc1cccc(F)c1F
[1]
  ΔTm: -0.37 °C
[2]
  ΔTm: 0.14 °C

## COc1ccc(COc2ccc(Cc3cnc(N)nc3N)cc2OC)cc1
[1]
  ΔTm: -1.17 °C
[2]
  ΔTm: -1.22 °C

## C=CC(=O)Nc1ccc(C(=O)Nc2[nH]nc3c2CN(C(=O)N[C@H](CN(C)C)c2ccccc2)C3(C)C)cc1
[1]
  ΔTm: 0.61 °C
[2]
  ΔTm: -2.21 °C
